TDP1 cell noCPT – qHTS for Inhibitors of human tyrosyl-DNA phosphodiesterase 1 (TDP1): qHTS in cells in absence of CPT; 15% of 420,000 active; DT40 Tdp1-/- hTDP1 cells, no CPT, ATP luminescence, 48 h; AID 686978, 2013; Potency, µM (series often up to 46.2 µM), inactives show top-dose activity change, negative = growth inhibition, actives largely listed as inhibitors; note: potency is the fitted concentration of half-maximal effect; nearly all actives have a fitted effect of over 55% in size
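A cellular qHTS used chicken DT40 cells lacking endogenous Tdp1 but carrying stably transfected human TDP1. Compounds were applied without camptothecin, and cell growth kinetics were judged by ATP-dependent luminescence after ≥48 hr.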
HT1080-NT tox – qHTS for induction of synthetic lethality in tumor cells producing 2HG: qHTS for the HT-1080-NT fibrosarcoma cell line; HT-1080-NT fibrosarcoma viability, CellTiter-Glo ATP luminescence, 48 h; Potency, µM (highest dose often 46.1 µM), without a hit: top-dose activity, negative = less viability, actives largely listed as cytotoxic; 1.6% of 360,000 active;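 note: NT is the 2HG producing partner of a matched IDH1 knockdown line; potency is the fitted concentration of half-maximal effect; 0% = DMSO-treated cells and -100% = media-only wells without cells; nearly all actives have a fitted effect of over 55% in size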
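HT-1080-NT fibrosarcoma cells (2HG-overproducing), 750 cells/well in RPMI with 5% FBS, dosed after 2 h and incubated 48 h at 37C. CellTiter-Glo luminescence normalized to DMSO and no-cell wells; concentration-response curves fitted and classed.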
IL-1B inflam inh – qHTS for Inhibitors of Inflammasome Signaling: IL-1-beta AlphaLISA Primary Screen; THP-1 LPS/ATP IL-1B secretion, AlphaLISA, 16 h; stronger effect = lower value; activity change, % at 57.5 µM; 4.7% of 360,000 active; in the data active = activity change below about -50%; inconclusive = mostly about -30% to -49%
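THP-1 cells pretreated 1 hr with compounds (up to 57.5 uM final), then stimulated with LPS (250 ng/mL final) plus ATP (1.25 mM final); secreted IL-1B measured by AlphaLISA after 16 hr, decreased signal indicating inhibition.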
12-LOX inh – Primary qHTS assay for inhibitors of human arachidonate 12S-lipoxygenase (ALOX12): Round 2; Potency, µM (top dose mostly 108 µM), for the others: at the top dose activity change, negative = inhibition, usual class: inhibitors; purified 12hLO, xylenol orange hydroperoxide absorbance; 1.1% of 580,000 active; note: potency is the fitted concentration of half-maximal effect
Target sequence (P18054 whole entry, looked up): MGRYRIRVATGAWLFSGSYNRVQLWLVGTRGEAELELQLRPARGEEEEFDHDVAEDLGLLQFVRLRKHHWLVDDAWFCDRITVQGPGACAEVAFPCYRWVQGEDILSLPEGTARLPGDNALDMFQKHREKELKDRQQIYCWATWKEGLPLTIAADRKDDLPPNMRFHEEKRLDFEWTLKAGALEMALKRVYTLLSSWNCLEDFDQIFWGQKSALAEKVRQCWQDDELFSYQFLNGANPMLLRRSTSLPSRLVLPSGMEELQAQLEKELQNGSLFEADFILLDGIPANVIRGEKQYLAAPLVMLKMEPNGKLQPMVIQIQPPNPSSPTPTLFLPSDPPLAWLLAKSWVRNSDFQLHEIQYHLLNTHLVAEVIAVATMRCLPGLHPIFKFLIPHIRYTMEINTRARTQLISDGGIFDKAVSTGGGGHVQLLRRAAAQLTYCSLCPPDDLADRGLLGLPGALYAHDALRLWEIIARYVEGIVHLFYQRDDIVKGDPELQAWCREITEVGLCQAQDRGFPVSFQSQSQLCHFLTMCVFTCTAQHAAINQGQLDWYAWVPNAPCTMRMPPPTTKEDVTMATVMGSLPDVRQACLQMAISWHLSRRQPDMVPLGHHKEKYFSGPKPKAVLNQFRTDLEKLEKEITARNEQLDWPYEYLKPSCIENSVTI
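Purified human 12hLO (150 nM final) in 25 mM Hepes, 0.01% Triton X-100, pH 7.0 was preincubated 15 min at room temperature with compound. Then 40 uM arachidonic acid was added, 30 min. Hydroperoxide was read by Fe-XO absorbance ratio 573/405 nm.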
DT40 TDP1 CPT – qHTS for Inhibitors of human tyrosyl-DNA phosphodiesterase 1 (TDP1): qHTS in cells in presence of CPT | chicken DT40 Tdp1-/-;hTDP1 cells + 20 nM CPT, ATP luminescence, 48 h | Potency, µM (series often up to 46.2 µM), inactives show top-dose activity change, negative = growth inhibition, most hits filed as inhibitors | 12% of 420,000 active; note: potency is the fitted concentration of half-maximal effect; nearly all actives have a fitted effect of over 55% in size
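Cell growth measured by CellTiter-Glo luminescence after a minimum 48 h, 37 C compound exposure with 20 nM CPT in Tdp1-knockout DT40 cells stably expressing hTDP1, seeded 400/well; qHTS titration format.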
HT1080 IDH1KD tx – qHTS for induction of synthetic lethality in tumor cells producing 2HG: qHTS for the HT-1080-IDH1KD cell line. HT-1080 IDH1 knockdown viability, ATP luminescence, 48 h. 2% of 360,000 active. Potency, µM (highest dose often 46.1 µM), for the others: at the top dose activity, negative = toxicity, usual class: cytotoxic;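 note: potency is the fitted concentration of half-maximal effect; 0% = DMSO wells and -100% = cell-free medium wells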
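After a 2 h attachment period, IDH1KD HT-1080 cells took pin-transferred compound for 48 h at 37 °C; ATP-based luminescence after 10 min room-temperature reagent incubation reported viability.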
Starred values were filed as active, the others as inactive; ? = inconclusive; . = no result given; [ ] = dose if it differs, or a comment. Shown is part of a subset that was picked to be rich in hits. Unless noted, calls come from the whole dose curve; as a rule, active = well fitted curve in the direction sought with a large enough effect; inconclusive = small, poorly fitted or top-dose-only effect, or another doubt; inactive = no such curve, though single readings can be large; an effect the other way counts as inactive or inconclusive. Unless noted, % is set by controls: 0 for no effect and ±100 for the full control effect.

SMILES | TDP1 cell noCPT | HT1080-NT tox | IL-1B inflam inh | 12-LOX inh | DT40 TDP1 CPT | HT1080 IDH1KD tx
CCCNC(=O)c1ccc(N2CCC3(CC2)CC(c2ccccc2)=NO3)c(NC(=O)Cc2ccc(F)cc2)c1 | 18µM* | 2% | 3 | -7% | ? | -9%
Cc1cccc(CN2CCc3c(OCC(=O)NCc4ccco4)cccc3C2=O)c1 | ? | -5% | -2 | -9% | ? | -11%
CN(C1CCCCC1)S(=O)(=O)c1ccc(C(=O)Nc2sc3c(c2C(N)=O)CC(C)(C)NC3(C)C)cc1 | ? | ? | 26 | -20% | ? | -8%
CN(C)c1nc(C=C(C#N)C#N)c(Cl)n1-c1ccc(F)cc1 | 5.2µM* | 7.3µM* | -97* | ? | 4.1µM* | 4.6µM*
O=S(=O)(Cc1ccccc1Cl)N1CCCc2ccccc21 | . | . | . | -3% | . | .
O=S(=O)(NC1=NCN(CCO)CN1)c1ccc(Br)cc1 | . | . | . | -22% | . | .
COc1ccc(NC(=O)c2cn(C)c(=O)c3cc(OC)c(OC)cc23)cc1OC | -18% | -3% | 30 | 5% | 16% | -2%
CCC(=O)N1c2ccccc2CC1C(=O)NCCCN1CCN(c2cc(C)ccc2C)CC1 (configuration not stated) | ? | . | . | -13% | 21µM* | .
CN(C)CCCN(C(=O)COc1ccccc1)c1nc2ccc(F)cc2s1 | -29% | 4% | -8 | ? | -10% | 18%
O=C(c1cc(-c2ccccn2)nc2c(Cl)cccc12)N1CCN(S(=O)(=O)c2ccccc2)CC1 | 21µM* | -3% | -22 | -20% | ? | -3%
COc1ccc(CCNC(=O)Cc2ccccc2)cc1OC | 9% | -4% | -1 | ? | 1% | 7%
NC(CCc1ccccc1)c1csc(Nc2nccc(C(F)(F)F)n2)n1 (configuration not stated) | ? | 16µM* | -18 | ? | ? | ?
Cc1nc2c3cc(F)ccc3n(CCN3CCCCC3)c2s1 | 7.3µM* | 21µM* | ? | 0% | 6.5µM* | ?
COc1ccc(C(=O)N2CCOC2CNC(=O)C(=O)NCCc2ccc(OC)c(OC)c2)cc1 (configuration not stated) | 2% | 10% | 0 | 6% | 2% | 1%
COC(=O)c1cn[nH]c1NC(=S)Nc1ccc(Cl)c(Cl)c1 | 25µM* | ? | 19 | -22% | ? | ?
COc1ccc(OC(=O)c2nc(SCc3ccccc3C)ncc2Cl)cc1 | -21% | . | . | -17% | -17% | .
CCOC(=O)C(NC(=O)[C@@H](NC(=O)c1ccccc1OCC)C(C)C)C(=O)OCC | . | . | . | 38% | . | .
Cc1cccc(S(=O)(=O)NC(=O)C2(C)CCN2C(=O)c2c(C)noc2C)c1 (configuration not stated) | -4% | 1% | 1 | 12% | 18% | 11%
O=C(c1ccccc1Br)N1CC(n2cc(COc3ccc(F)cc3)nn2)C1 | . | . | . | 42% | . | .
CCC/C(C#CCCN1C(=O)c2ccccc2C1=O)=C1/c2ccccc2C(=O)N1c1ccccc1 | ? | -3% | -23 | ? | 18µM* | -1%
COc1ccc(S(=O)(=O)N(C)[C@H]2C[C@H]3c4cc(Oc5ccccc5C)ccc4CCN3C(=O)[C@H]2[C@H](C)O)cc1 | 6.5µM* | -22% | ? | ? | 9.2µM* | ?
COc1ccc(N2CCN(C(=O)c3ccc(C)c(NC(=O)c4nsc5ccccc45)c3)CC2)cc1 | ? | . | . | ? | 26µM* | .
COc1ccc(O)c(C(=O)c2cnc3nc4ccccc4n3c2)c1 | 21µM* | -2% | 3 | ? | 15µM* | -10%
Cc1ccc2c(c1)C1CN(C)CCC1N2C(=O)COc1ccc(N(C)C(=O)c2ccccc2)cc1 (configuration not stated) | 13µM* | -1% | 0 | -12% | 5.2µM* | -9%
Cc1nn2c(c1-c1ccccc1[S+](C)(=O)[O-])N(Cc1ccc(C(=O)O)s1)CCC2 | . | . | . | 32µM* | . | .
SMILES | TDP1 cell noCPT | HT1080-NT tox | IL-1B inflam inh | 12-LOX inh | DT40 TDP1 CPT | HT1080 IDH1KD tx
CCCCNC(=O)C1C(c2ccc(C(F)(F)F)cc2)=Nc2ccccc2N1C(=O)c1cccc(C(F)(F)F)c1 (configuration not stated) | ? | 6% | 0 | 0% | ? | 9%
Cc1ccccc1NC(=O)CSc1nc(-c2ccco2)ccc1C#N | . | . | . | -35% | . | .
CCC[C@H](CN[C@@H](CNC)[C@H](C)CC)NCCc1cc(C(F)(F)F)cc(C(F)(F)F)c1 | 3.3µM* | ? | -100* | -21% | 12µM* | ?
CC(C)Cc1nc2oc3c(N4CCN(CCO)CC4)ncnc3c2c2c1CCCC2 | 13µM* | 7% | -7 | -15% | 13µM* | 9%
CCCCOC(=O)c1ccc(NC(=O)COC(=O)CN2C(=O)NC3(CCCC3)C2=O)cc1 | 7% | 5% | 30 | -12% | 4% | -1%
Cc1ccccc1Sc1ncnc2onc(C)c12 | 23µM* | -4% | -52* | 93% | 23µM* | -4%[9.24 µM]
Cc1ccc(Nc2cc(C(=O)NCCCN3CCOCC3)c3ccccc3n2)cc1C | ? | 23µM* | 5 | ? | ? | ?
CCOc1ccc(CC2S/C(=N/c3ccccn3)NC2=O)cc1 (configuration not stated) | ? | ? | 37 | 21% | -20% | ?
C[C@@H](C(=O)NCC1CC1)[C@@H]1C[C@@]1(C)[C@@H](NC(=O)OCc1ccccc1)c1ccccc1 | 15µM* | -2% | -1 | 3% | ? | 1%
Cc1ccc(S(=O)(=O)N2CCN(C(=O)CCn3cncn3)CC2)cc1 | 2% | 3% | -3 | 214% | 22% | 6%
Cc1cccc(N/C=C/c2onc(C)c2[N+](=O)[O-])c1 | 9.2µM* | -7% | 3 | -7% | ? | -5%
COc1cc(O)ccc1C(=O)CCc1ccc(O)cc1 | -3% | 3% | 5 | -13% | 5% | -21%
CCN1CCc2c(sc(N)c2C#N)C1 | 23µM* | 7% | 14 | 49% | ? | 9%

Source: PubChem (National Center for Advancing Translational Sciences (NCATS))
